The results in this text go back to PubChem BioAssay (NCI).

Among the test systems are BT-549 breast; MDA-MB-435 melanoma; SW-620 colon; MCF7 breast; HCT-116 colon; HCC-2998 colon; KM12 colon.
Test in all cases: NCI-60 one-dose screen, 48 h (100 = growth as untreated, 0 = no growth, -100 = all killed)
Common to all, as to conditions: 10 µM unless noted

The panel holds about 83,000 compounds, 20% with a hit somewhere; the sample as a whole holds those more often.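 Interpretation: 100, growth as untreated; towards 0, rising growth inhibition; 0, no net growth; 0 to -100, cell death. Compounds scoring below 10 were considered active.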 Unmarked numbers belong to inactive results. The source made the active and inactive calls.

As to `COc1ccc(/C=C/C(=O)c2ccc(NC(=O)CSc3nnc(-c4ccc(OC)c(OC)c4)n3-c3ccccc3)cc2)cc1`, the growth in the assay on BT-549 breast is 55.2%; in the assay with MDA-MB-435 melanoma it was 45.3%; in the assay on SW-620 colon it was 10.2%; in the assay with MCF7 breast it was -8.34% (active); in the assay with HCT-116 colon, -85.8% (active); in the assay on HCC-2998 colon, 94.9%. For the same molecule, in the assay on KM12 colon, the growth is 61.3%.
As to `CCOC(=O)c1c(-c2ccc(O)cc2)c(C#N)c2c(C#N)c(N)nn2c1N`, the growth in the assay with BT-549 breast is 60.9%; with MDA-MB-435 melanoma it was 1.63% (active); with SW-620 colon, 42.6%; in the assay on MCF7 breast, 31.5%; in the assay on HCT-116 colon, 67.6%; in the assay on HCC-2998 colon, 80.9%. The growth in the assay on KM12 colon is 47.5%.
For the molecule `CCc1ccc(OCc2ccccc2C(=O)Nc2ccc3nc(C)cc(N)c3c2)cc1`, the growth was -91.9% (active) with BT-549 breast; -91.2% (active) in the assay with MDA-MB-435 melanoma; -64.3% (active) with SW-620 colon; -70.2% (active) with MCF7 breast; -99.3% (active) in the assay on HCT-116 colon; -76.8% (active) in the assay on HCC-2998 colon. The growth in the assay with KM12 colon was -78.9% (active).
With `Cc1nnc(/N=C2\NC(=O)/C(=C/c3ccsc3)S2)s1`, the growth in the assay on BT-549 breast is 94.6%; in the assay on MDA-MB-435 melanoma it was 91.5%; in the assay with SW-620 colon, 98.8%; with MCF7 breast, 79%; in the assay on HCT-116 colon it was 83.6%; in the assay on HCC-2998 colon it was 95.7%. In addition, the growth with KM12 colon was 84.7%.
Regarding `N#Cc1ccc(N2Cc3cc(Cl)ccc3OC3=C2C(=O)N(Cc2ccc(F)cc2)C3=O)cc1`, the growth in the assay on BT-549 breast was -63.3% (active); with MDA-MB-435 melanoma, -48.8% (active); in the assay on SW-620 colon, -81% (active); with MCF7 breast, -19.5% (active); in the assay on HCT-116 colon, -90.4% (active); in the assay with HCC-2998 colon, 42.2%. Further, the growth with KM12 colon was 52.6%.
On to `Nc1ccc2c(c1)C(=O)C(=O)c1c-2nc2ccccn12`, for which the growth was -34.6% (active) in the assay with BT-549 breast; -87.3% (active) in the assay with MDA-MB-435 melanoma; 4.01% (active) in the assay with SW-620 colon; -54.7% (active) in the assay with MCF7 breast; 1.3% (active) in the assay with HCT-116 colon; 19.4% in the assay with HCC-2998 colon. For the same molecule, in the assay on KM12 colon, the growth was 20%.
As to `COc1cc(NC(=O)c2cc(O)c(C/C=C(\C)CCC=C(C)C)c(O)c2)cc2c1O[C@]1(C)CC[C@@H](O)C(C)(C)[C@H]1C2`, the growth is 0.27% (active) in the assay with BT-549 breast; 10.2% in the assay on MDA-MB-435 melanoma; 9.02% (active) in the assay on SW-620 colon; 8.42% (active) in the assay on MCF7 breast; 10.8% in the assay with HCT-116 colon; 16.4% in the assay with HCC-2998 colon. Besides, in the assay on KM12 colon, the growth is 7.44% (active).
As for `Cn1cc(-c2ccc3c(c2)ncn3-c2ccc(CC(=O)Nc3cc(C(C)(C)C)on3)cc2)cn1`, the growth is 31.5% with BT-549 breast; 34.8% in the assay with MDA-MB-435 melanoma; 33.7% in the assay with SW-620 colon; 26.9% with MCF7 breast; 16.6% in the assay on HCT-116 colon; 76.3% in the assay on HCC-2998 colon. In the assay on KM12 colon, the growth is 16.3%.
On to `C=C(C)[C@@H]1CC[C@]2(C(=O)OCCOCCOCC[P+](c3ccccc3)(c3ccccc3)c3ccccc3)CC[C@]3(C)[C@H](CC[C@@H]4[C@@]5(C)CC[C@H](OC(=O)C(Cl)Cl)C(C)(C)[C@@H]5CC[C@]43C)[C@@H]12`, for which the growth is -89.4% (active) with BT-549 breast; -62.5% (active) with MDA-MB-435 melanoma; 5.87% (active) with SW-620 colon; 1.7% (active) in the assay with MCF7 breast; -84.1% (active) with HCT-116 colon; 12.1% in the assay on HCC-2998 colon. For the same molecule, in the assay with KM12 colon, the growth was -55.7% (active).
`c1ccc2c3c([nH]c2c1)C(c1ccc(C2NCCc4c2[nH]c2ccccc42)cc1)NCC3` (configuration not stated): the growth in the assay on BT-549 breast was 86.9%; in the assay with MDA-MB-435 melanoma, -91.6% (active); in the assay on SW-620 colon, -80% (active); in the assay on MCF7 breast, -81.2% (active); in the assay with HCT-116 colon it was -91.7% (active); with HCC-2998 colon it was -64.8% (active). Also, in the assay with KM12 colon, the growth was -62% (active).
For the molecule `CC(/C=C/c1ccccc1)=N/NC(=O)c1ccncc1`, the growth with BT-549 breast is 105%; in the assay with MDA-MB-435 melanoma, 106%; in the assay with SW-620 colon, 98.7%; with MCF7 breast, 93.6%; in the assay with HCT-116 colon, 92.7%; with HCC-2998 colon it was 107%. Further, the growth with KM12 colon was 105%.
`CCOC(=O)C(=Cc1c(-c2ccccc2)[nH]c2ccccc12)C(=O)OCC`: the growth with BT-549 breast was 67.1%; with MDA-MB-435 melanoma, 14.5%; with SW-620 colon, 53.5%; in the assay on MCF7 breast, 41.6%; in the assay on HCT-116 colon, 41%; in the assay with HCC-2998 colon, 80.7%. For the same molecule, in the assay with KM12 colon, the growth is 24.1%.
In the case of `CN1CCN(S(=O)(=O)O[C@@H]2C(=O)N(c3cc4c5ccccc5ccc4c4ccccc34)[C@H]2c2ccc(F)cn2)CC1`, the growth in the assay with BT-549 breast is 95.8%; with MDA-MB-435 melanoma it was 98.1%; with SW-620 colon, 98.2%; in the assay on MCF7 breast, 87.4%; with HCT-116 colon, 85.3%; in the assay on HCC-2998 colon, 90.4%. Moreover, in the assay with KM12 colon, the growth was 91.1%.
As to `C=C1C(=O)O[C@H]2[C@H]1CC/C(COC(=O)N1CCC[C@H]1C(=O)Nc1ccc(OC)c(C(N)=O)c1O)=C\CC[C@@]1(C)O[C@@H]21`, the growth was 38.5% in the assay with BT-549 breast; 44.3% in the assay on MDA-MB-435 melanoma; 2.83% (active) with SW-620 colon; 12.1% with MCF7 breast; 14.8% with HCT-116 colon; 94.8% with HCC-2998 colon. For the same molecule, the growth in the assay with KM12 colon was 67.2%.
With `COc1cc(/C=C/C(=O)/C=C/c2cc3ccc(Cl)cc3[nH]c2=O)ccc1O`, the growth in the assay on BT-549 breast was 97.5%; in the assay on MDA-MB-435 melanoma, 36%; in the assay with SW-620 colon it was 29.7%; with MCF7 breast it was 57.8%; in the assay on HCT-116 colon, 2.1% (active); in the assay on HCC-2998 colon, 86.3%. Also, the growth in the assay with KM12 colon was 81.3%.
Take `CCCCOc1nc2ccc(C)cc2cc1/C=C/C(=O)/C=C/c1ccc2c(c1)OCO2`: the growth was 75.9% in the assay with BT-549 breast; 35.8% in the assay on MDA-MB-435 melanoma; 99.5% in the assay with SW-620 colon; 37.8% with MCF7 breast; 10.5% with HCT-116 colon; 106% with HCC-2998 colon. In addition, the growth in the assay on KM12 colon was 87.3%.
